Experiments:
Experiment in all cases: DAPPL (digital affinity profiling via proximity ligation, sequencing); 10 mM Tris-HCl pH 7.5, 50 mM NaCl, 1 mM DTT, 4% glycerol, room temperature, 30 min; GST-TFs on glutathione beads, 16-mer random dsDNA library, 0.1% formaldehyde crosslink after washing; high values mean tight binding
Details in all cases: protein: recombinant; tags: N-terminal GST; dsDNA, one strand shown
[1] = target: T1, FLI1 (Homo sapiens, UniProt Q01543 1-452)
T1 sequence: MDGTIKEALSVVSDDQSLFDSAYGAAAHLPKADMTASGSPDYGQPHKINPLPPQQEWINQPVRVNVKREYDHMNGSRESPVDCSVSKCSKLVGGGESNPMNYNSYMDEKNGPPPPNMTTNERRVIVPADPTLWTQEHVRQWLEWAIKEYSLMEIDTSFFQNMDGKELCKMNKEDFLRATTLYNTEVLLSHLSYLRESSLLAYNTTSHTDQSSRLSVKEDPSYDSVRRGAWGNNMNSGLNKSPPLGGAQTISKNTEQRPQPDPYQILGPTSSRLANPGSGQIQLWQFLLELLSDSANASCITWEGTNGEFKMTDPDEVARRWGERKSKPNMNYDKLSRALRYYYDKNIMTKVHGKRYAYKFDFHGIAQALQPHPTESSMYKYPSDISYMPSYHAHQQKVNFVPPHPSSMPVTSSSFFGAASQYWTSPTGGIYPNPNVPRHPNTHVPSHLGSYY
How it was run: (§1)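 Binding signal is defined as a hexamer's read frequency for one factor over its frequency for the tag-only sample. To obtain reads, GST-fused human transcription factors were expressed in yeast, captured on glutathione beads, barcoded with DNA and pooled with that sample. Pools met 200 nmole of a 16-mer random double-stranded DNA library in Tris/NaCl/DTT/glycerol buffer for 30 min at room temperature before washing, 0.1% formaldehyde crosslinking, proximity ligation (BsaI/T4 ligase, 1 h, 37 °C), PCR and Illumina NextSeq500 sequencing.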

[2] = target: T2, ELK1 (Homo sapiens, UniProt P19419 1-428)
T2 sequence: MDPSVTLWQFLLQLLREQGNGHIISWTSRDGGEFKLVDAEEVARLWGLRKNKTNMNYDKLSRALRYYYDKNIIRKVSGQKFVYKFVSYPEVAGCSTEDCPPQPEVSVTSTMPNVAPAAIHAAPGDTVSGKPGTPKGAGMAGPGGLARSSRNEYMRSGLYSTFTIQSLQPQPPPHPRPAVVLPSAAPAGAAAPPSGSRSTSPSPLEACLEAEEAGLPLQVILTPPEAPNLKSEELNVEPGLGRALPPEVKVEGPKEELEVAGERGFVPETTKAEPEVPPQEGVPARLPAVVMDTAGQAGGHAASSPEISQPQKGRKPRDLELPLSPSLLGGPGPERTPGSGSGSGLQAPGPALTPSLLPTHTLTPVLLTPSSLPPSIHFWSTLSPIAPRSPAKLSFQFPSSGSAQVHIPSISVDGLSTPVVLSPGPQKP
How it was run: as §1

[3] = target: T3, GABPA (Homo sapiens, UniProt Q06546 1-454)
T3 sequence: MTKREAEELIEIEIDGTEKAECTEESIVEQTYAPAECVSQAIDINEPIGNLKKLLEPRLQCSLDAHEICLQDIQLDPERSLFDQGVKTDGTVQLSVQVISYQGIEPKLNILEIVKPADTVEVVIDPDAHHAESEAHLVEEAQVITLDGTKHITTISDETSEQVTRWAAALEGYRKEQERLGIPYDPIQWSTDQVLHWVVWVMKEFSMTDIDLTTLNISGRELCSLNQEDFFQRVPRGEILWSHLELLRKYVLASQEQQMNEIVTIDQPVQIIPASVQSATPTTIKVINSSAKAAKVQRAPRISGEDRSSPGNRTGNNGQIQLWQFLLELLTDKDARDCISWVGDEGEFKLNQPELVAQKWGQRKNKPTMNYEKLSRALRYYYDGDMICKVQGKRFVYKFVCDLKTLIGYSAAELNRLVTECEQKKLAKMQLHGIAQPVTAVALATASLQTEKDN
How it was run: as §1

[4] = target: T4, ERG (Homo sapiens, UniProt P11308 1-479)
T4 sequence: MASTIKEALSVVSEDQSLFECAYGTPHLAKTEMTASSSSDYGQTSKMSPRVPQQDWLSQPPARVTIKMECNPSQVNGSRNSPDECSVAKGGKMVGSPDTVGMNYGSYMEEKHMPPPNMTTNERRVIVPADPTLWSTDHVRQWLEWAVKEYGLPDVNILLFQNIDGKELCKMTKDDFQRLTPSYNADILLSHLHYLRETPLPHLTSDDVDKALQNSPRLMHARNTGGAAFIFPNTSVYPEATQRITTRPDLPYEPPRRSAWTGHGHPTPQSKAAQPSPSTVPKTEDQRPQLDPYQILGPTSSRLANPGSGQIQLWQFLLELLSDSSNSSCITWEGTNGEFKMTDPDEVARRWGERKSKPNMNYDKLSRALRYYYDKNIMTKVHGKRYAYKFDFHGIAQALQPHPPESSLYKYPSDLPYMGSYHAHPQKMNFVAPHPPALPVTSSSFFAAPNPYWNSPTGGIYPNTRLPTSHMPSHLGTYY
How it was run: as §1

[5] = target: ELF1 (Homo sapiens, UniProt P32519 1-619)
Chain of ELF1 (P32519 whole entry): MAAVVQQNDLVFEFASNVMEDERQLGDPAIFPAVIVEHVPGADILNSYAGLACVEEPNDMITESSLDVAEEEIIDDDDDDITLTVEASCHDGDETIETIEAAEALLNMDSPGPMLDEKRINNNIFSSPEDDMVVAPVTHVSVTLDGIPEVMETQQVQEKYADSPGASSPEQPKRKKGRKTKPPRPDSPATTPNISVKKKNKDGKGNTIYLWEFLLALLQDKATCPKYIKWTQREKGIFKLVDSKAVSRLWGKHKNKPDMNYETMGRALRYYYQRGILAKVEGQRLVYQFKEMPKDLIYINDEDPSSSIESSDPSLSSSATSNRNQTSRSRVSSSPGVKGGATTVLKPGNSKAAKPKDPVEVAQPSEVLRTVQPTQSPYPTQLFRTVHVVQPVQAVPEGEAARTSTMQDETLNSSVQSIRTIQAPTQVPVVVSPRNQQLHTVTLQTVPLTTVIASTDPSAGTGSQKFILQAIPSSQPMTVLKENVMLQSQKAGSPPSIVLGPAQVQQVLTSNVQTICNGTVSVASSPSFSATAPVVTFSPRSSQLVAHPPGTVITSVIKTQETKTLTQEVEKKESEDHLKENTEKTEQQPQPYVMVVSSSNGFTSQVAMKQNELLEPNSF
How it was run: as §1

[6] = target: T5, EHF (Homo sapiens, UniProt Q9NZC4 1-300)
T5 sequence: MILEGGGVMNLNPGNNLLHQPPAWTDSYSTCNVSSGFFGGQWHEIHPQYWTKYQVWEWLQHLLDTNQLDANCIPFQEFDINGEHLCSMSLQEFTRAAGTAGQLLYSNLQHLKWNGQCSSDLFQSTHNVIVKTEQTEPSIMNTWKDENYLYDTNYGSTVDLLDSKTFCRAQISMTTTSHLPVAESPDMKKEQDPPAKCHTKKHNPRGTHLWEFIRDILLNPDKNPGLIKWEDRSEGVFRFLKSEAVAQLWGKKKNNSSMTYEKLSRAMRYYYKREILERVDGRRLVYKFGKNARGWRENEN
How it was run: as §1

[7] = target: SPI1 (Homo sapiens, UniProt P17947 1-270)
How it was run: as §1

[8] = target: SPIB (Homo sapiens, UniProt Q01892 1-262)
Chain of SPIB (Q01892 whole entry): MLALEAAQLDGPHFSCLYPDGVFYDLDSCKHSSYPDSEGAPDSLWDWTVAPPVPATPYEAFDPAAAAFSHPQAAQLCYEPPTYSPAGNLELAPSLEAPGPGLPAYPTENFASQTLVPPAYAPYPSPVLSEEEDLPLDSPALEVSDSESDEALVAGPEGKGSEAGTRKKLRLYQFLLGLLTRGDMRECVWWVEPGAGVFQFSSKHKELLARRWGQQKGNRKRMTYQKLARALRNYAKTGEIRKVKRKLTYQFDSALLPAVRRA
How it was run: as §1

[9] = target: T6, ELK3 (Homo sapiens, UniProt P41970 1-407)
T6 sequence: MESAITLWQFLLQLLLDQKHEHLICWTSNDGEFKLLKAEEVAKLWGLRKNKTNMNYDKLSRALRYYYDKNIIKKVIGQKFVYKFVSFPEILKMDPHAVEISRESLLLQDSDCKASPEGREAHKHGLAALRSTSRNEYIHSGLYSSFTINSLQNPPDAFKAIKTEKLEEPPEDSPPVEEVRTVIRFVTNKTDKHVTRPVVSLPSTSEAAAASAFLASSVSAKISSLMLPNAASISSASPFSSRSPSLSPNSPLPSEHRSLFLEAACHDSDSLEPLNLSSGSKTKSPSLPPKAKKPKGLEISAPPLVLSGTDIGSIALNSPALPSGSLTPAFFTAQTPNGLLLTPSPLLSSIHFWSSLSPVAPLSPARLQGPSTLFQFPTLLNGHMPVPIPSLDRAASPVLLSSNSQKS
How it was run: as §1

[10] = target: T7, FEV (Homo sapiens, UniProt Q99581 1-238)
T7 sequence: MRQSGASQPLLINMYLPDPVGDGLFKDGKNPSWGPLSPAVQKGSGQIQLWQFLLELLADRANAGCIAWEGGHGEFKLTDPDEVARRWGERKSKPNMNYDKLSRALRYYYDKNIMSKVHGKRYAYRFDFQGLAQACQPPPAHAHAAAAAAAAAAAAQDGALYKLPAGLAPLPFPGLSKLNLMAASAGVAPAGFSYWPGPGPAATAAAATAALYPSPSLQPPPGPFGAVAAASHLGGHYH
How it was run: as §1

[11] = target: ETV5 (Homo sapiens, UniProt P41161 1-510)
Chain of ETV5 (P41161 whole entry): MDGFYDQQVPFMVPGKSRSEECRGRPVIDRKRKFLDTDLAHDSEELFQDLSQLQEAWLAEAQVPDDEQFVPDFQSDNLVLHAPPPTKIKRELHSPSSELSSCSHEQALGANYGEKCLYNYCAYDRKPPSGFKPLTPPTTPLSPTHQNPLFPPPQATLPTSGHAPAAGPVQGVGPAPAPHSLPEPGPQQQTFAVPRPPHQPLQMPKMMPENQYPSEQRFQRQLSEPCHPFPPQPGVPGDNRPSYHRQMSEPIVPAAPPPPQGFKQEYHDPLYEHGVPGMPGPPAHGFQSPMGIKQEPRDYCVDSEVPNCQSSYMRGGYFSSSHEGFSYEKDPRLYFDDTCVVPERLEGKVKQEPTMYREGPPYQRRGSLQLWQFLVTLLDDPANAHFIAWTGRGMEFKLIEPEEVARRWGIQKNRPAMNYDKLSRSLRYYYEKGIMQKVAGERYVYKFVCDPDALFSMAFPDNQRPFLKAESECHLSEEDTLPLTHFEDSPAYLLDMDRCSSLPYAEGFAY
How it was run: as §1

[12] = target: T8, SPIC (Homo sapiens, UniProt Q8N5J4 1-248)
T8 sequence: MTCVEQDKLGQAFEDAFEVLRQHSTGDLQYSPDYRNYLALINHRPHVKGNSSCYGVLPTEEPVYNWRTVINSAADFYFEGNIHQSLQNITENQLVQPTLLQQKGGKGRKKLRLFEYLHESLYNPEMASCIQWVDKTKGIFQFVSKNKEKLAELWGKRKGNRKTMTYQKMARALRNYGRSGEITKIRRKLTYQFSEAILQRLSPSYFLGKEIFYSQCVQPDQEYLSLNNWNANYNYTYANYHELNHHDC
How it was run: as §1

[13] = target: ELF4 (Homo sapiens, UniProt Q99607 1-663)
Chain of ELF4 (Q99607 whole entry): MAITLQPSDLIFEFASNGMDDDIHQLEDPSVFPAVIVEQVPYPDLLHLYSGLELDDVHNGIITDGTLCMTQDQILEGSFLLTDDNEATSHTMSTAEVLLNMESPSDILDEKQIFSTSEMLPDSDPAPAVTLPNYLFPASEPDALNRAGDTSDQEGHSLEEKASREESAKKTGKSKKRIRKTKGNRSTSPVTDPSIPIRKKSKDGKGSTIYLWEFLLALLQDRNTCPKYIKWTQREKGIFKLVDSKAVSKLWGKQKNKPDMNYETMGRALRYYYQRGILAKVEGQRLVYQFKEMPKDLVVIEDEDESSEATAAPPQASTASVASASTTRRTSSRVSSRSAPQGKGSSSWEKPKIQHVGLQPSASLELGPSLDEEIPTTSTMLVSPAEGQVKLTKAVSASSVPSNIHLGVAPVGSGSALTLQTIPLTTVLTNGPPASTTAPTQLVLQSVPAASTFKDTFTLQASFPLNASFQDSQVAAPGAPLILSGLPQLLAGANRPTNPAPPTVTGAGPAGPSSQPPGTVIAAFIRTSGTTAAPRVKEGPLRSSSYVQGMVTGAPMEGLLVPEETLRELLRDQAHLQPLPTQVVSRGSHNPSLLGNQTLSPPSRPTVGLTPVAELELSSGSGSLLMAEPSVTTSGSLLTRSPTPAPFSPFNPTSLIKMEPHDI
How it was run: as §1

[14] = target: T9, ELK4 (Homo sapiens, UniProt P28324-2 1-405)
T9 sequence: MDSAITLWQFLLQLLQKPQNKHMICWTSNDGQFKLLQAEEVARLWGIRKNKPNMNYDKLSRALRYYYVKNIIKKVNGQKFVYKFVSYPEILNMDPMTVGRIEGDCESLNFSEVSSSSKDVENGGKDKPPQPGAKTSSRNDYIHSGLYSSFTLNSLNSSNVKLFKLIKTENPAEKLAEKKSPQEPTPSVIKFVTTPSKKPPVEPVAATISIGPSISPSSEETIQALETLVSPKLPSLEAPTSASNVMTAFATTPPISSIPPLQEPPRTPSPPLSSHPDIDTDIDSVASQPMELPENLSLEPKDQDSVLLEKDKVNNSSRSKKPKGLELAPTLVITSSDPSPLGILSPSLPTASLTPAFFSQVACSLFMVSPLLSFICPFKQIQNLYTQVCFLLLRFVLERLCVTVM
How it was run: as §1

[15] = target: T10, ETV2 (Homo sapiens, UniProt O00321 1-342)
T10 sequence: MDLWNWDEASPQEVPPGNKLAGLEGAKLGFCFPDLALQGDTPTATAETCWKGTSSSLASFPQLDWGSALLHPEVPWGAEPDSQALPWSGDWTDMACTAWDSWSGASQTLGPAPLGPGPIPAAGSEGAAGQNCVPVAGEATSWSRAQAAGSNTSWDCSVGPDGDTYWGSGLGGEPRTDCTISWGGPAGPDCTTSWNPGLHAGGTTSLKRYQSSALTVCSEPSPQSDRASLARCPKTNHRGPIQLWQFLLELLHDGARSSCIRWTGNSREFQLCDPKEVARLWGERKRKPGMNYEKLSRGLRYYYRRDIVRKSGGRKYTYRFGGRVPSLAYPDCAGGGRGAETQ
How it was run: as §1

[16] = target: T11, ELF3 (Homo sapiens, UniProt P78545 1-371)
T11 sequence: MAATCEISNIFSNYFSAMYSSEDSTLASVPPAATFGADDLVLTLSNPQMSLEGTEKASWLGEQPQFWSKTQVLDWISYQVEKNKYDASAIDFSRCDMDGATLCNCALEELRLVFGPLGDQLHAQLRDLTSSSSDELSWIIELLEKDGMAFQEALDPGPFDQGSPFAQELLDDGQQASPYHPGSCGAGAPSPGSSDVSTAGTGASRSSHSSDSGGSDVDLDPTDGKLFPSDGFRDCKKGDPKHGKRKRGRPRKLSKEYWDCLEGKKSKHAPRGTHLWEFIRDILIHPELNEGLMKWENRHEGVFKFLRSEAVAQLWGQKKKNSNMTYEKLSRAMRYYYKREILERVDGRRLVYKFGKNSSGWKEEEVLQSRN
How it was run: as §1

[17] = target: ETV1 (Homo sapiens, UniProt P50549 1-477)
Chain of ETV1 (P50549 whole entry): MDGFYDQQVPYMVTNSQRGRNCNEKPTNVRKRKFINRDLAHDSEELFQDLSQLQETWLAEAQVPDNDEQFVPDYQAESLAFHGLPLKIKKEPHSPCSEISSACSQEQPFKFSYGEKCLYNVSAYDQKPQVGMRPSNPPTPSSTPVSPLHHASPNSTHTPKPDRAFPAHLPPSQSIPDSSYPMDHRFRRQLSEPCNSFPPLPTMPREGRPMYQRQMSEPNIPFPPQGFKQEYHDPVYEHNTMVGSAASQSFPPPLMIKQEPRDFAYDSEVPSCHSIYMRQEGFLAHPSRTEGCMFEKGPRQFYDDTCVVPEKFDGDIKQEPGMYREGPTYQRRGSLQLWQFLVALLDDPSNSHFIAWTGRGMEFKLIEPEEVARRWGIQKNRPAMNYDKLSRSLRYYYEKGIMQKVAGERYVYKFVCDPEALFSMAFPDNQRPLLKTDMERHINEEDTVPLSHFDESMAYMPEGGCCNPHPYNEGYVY
How it was run: as §1

Row | Sequence | binding signal [1] | binding signal [2] | binding signal [3] | binding signal [4] | binding signal [5] | binding signal [6] | binding signal [7] | binding signal [8] | binding signal [9] | binding signal [10] | binding signal [11] | binding signal [12] | binding signal [13] | binding signal [14] | binding signal [15] | binding signal [16] | binding signal [17]
1 | GTATGC | 1.22 fold enrichment (6-mer frequency, TF over GST control) | 1.24 fold enrichment (6-mer frequency, TF over GST control) | 1.17 fold enrichment (6-mer frequency, TF over GST control) | 1.11 fold enrichment (6-mer frequency, TF over GST control) | 1.2 fold enrichment (6-mer frequency, TF over GST control) | 1.14 fold enrichment (6-mer frequency, TF over GST control) | 1.23 fold enrichment (6-mer frequency, TF over GST control) | 1.2 fold enrichment (6-mer frequency, TF over GST control) | 1.13 fold enrichment (6-mer frequency, TF over GST control) | 1.15 fold enrichment (6-mer frequency, TF over GST control) | 1.17 fold enrichment (6-mer frequency, TF over GST control) | 1.14 fold enrichment (6-mer frequency, TF over GST control) | 1.16 fold enrichment (6-mer frequency, TF over GST control) | 1.23 fold enrichment (6-mer frequency, TF over GST control) | 1.25 fold enrichment (6-mer frequency, TF over GST control) | 1.1 fold enrichment (6-mer frequency, TF over GST control) | 1.12 fold enrichment (6-mer frequency, TF over GST control)
2 | GATACG | 1.11 fold enrichment (6-mer frequency, TF over GST control) | 1.12 fold enrichment (6-mer frequency, TF over GST control) | 1.12 fold enrichment (6-mer frequency, TF over GST control) | 1.11 fold enrichment (6-mer frequency, TF over GST control) | 1.15 fold enrichment (6-mer frequency, TF over GST control) | 1.24 fold enrichment (6-mer frequency, TF over GST control) | 1.04 fold enrichment (6-mer frequency, TF over GST control) | 1.17 fold enrichment (6-mer frequency, TF over GST control) | 1.18 fold enrichment (6-mer frequency, TF over GST control) | 1.08 fold enrichment (6-mer frequency, TF over GST control) | 1.1 fold enrichment (6-mer frequency, TF over GST control) | 1.2 fold enrichment (6-mer frequency, TF over GST control) | 1.07 fold enrichment (6-mer frequency, TF over GST control) | 1.13 fold enrichment (6-mer frequency, TF over GST control) | 1.06 fold enrichment (6-mer frequency, TF over GST control) | 1.09 fold enrichment (6-mer frequency, TF over GST control) | 1.1 fold enrichment (6-mer frequency, TF over GST control)

From paper PMC7862700, “An all-to-all approach to the identification of sequence-specific readers for epigenetic DNA modifications on cytosine”
